{"source": "the antibiotic and cytotoxicity screens of Wong et al. (2023)", "note": "The whole screen tested about 39,000 compounds, of which about 3,300 (8.5%) were called active. Shown is part of a subset that was picked to be rich in actives.", "data": [{"system": "HepG2", "assay": "cytotoxicity call (relative viability < 0.9)", "conditions": "10 µM", "values": [{"molecule": "CO[C@H](C(=O)N(C)C[C@@H]1OCc2ccccc2-c2c(n(C)c3ccccc23)C(=O)N([C@H](C)CO)C[C@H]1C)c1ccccc1", "cytotoxicity call": "inactive"}, {"molecule": "CN(C)C(=O)C[C@@H]1CC[C@@H]2[C@@H](COc3ccc(NS(=O)(=O)c4cccc(F)c4)cc3C(=O)N2C)O1", "cytotoxicity call": "inactive"}, {"molecule": "C[C@@H](O)[C@@H](Nc1ncnc2ccccc12)C(=O)O", "cytotoxicity call": "inactive"}, {"molecule": "COc1ccccc1C(=O)Nc1ccc2c(c1)C(=O)N(C)[C@H]1CC[C@@H](CC(=O)NCCc3ccncc3)O[C@H]1CO2", "cytotoxicity call": "inactive"}, {"molecule": "CC(C)[C@H](NC(=O)[C@H](C)N(C)C)C(=O)N1CC[C@@H]2Oc3ccc(cc3)/C=C\\NC(=O)[C@H](Cc3ccccc3)NC(=O)[C@H]21", "cytotoxicity call": "inactive"}, {"molecule": "C[C@H](CO)N1C[C@H](C)[C@H](CN(C)C(=O)Nc2cccc3ccccc23)Oc2ncc(-c3cccc(C(F)(F)F)c3)cc2C1=O", "cytotoxicity call": "inactive"}, {"molecule": "CC(=O)[C@@]12C=CCC[C@@H]1C[C@@H](C(=O)Nc1c(C)cccc1Cl)N2C(=O)c1nc(C)oc1C(F)(F)F", "cytotoxicity call": "inactive"}, {"molecule": "CN1CCN(C(=O)C[C@@H]2C[C@H]3c4cc(NC(=O)c5ccc6c(c5)OCO6)ccc4O[C@H]3[C@@H](CO)O2)CC1", "cytotoxicity call": "inactive"}, {"molecule": "C[C@H]1[C@H]([Si](C)(C)F)[C@@H](CC(=O)N(CCO)Cc2ccccc2)O[C@]12C(=O)N(c1ccccc1)c1ccccc12", "cytotoxicity call": "inactive"}, {"molecule": "O=C(c1ccc(Cl)cc1)c1coc2c1cc(O)c1ccccc12", "cytotoxicity call": "active"}, {"molecule": "Cc1noc(C)c1NC(=O)N(C)C[C@@H]1Oc2ccc(NS(=O)(=O)c3ccccc3)cc2C(=O)N([C@H](C)CO)C[C@@H]1C", "cytotoxicity call": "inactive"}, {"molecule": "COc1cccc(S(=O)(=O)Nc2ccc3c(c2)[C@@H]2C[C@@H](CC(=O)NCc4ccccc4F)O[C@@H](CO)[C@@H]2O3)c1", "cytotoxicity call": "active"}, {"molecule": "C[C@@H]1CN([C@H](C)CO)C(=O)Cc2cc(NC(=O)Nc3ccc(F)cc3)ccc2O[C@@H]1CN(C)Cc1ccc(-c2ccccc2)cc1", "cytotoxicity call": "inactive"}, {"molecule": "O=C1O[C@@H](c2ccccc2)[C@@H](c2ccccc2)N2[C@@H](c3ccccc3OCCO)[C@]3(C(=O)Nc4ccc(C#CC5=CCCCC5)cc43)[C@@H](C(=O)N3CCCCCCC3)[C@H]12", "cytotoxicity call": "active"}, {"molecule": "C[C@H]1CN([C@@H](C)CO)C(=O)c2cc(NS(=O)(=O)c3cn(C)cn3)ccc2O[C@@H]1CN(C)S(C)(=O)=O", "cytotoxicity call": "inactive"}, {"molecule": "C[C@H](CO)N1C[C@H](C)[C@@H](CN(C)C(=O)Nc2cccc3ccccc23)Oc2ccc(NC(=O)C3CCCCC3)cc2C1=O", "cytotoxicity call": "inactive"}, {"molecule": "O=C(N[C@@H]1CC[C@H](CCNS(=O)(=O)c2ccc(F)cc2)O[C@H]1CO)C1CC1", "cytotoxicity call": "inactive"}, {"molecule": "O=C(C[C@@H]1CC[C@H]2[C@@H](COC[C@@H](O)CN2S(=O)(=O)c2ccccc2)O1)N1CCc2ccccc2C1", "cytotoxicity call": "inactive"}, {"molecule": "C[C@@H]1CCCCO[C@@H](CN(C)Cc2ccc(Cl)c(Cl)c2)[C@H](C)CN([C@H](C)CO)C(=O)c2cc(NC(=O)Cc3ccccc3)ccc2O1", "cytotoxicity call": "inactive"}, {"molecule": "COc1ccc(CN(C)C[C@@H]2OCCCC[C@@H](C)Oc3ccc(NC(=O)Nc4ccc(OC)cc4)cc3C(=O)N([C@@H](C)CO)C[C@@H]2C)cc1", "cytotoxicity call": "active"}, {"molecule": "COCC(=O)N[C@@H]1C=C[C@H](CC(=O)N2CCCCC2)O[C@@H]1CO", "cytotoxicity call": "inactive"}, {"molecule": "COc1ccc(S(=O)(=O)Nc2ccc3c(c2)C(=O)N([C@@H](C)CO)C[C@@H](C)[C@H](CN(C)S(=O)(=O)c2ccccc2)O3)cc1", "cytotoxicity call": "inactive"}, {"molecule": "C[C@H](CO)N1C[C@H](C)[C@H](CN(C)Cc2ccc(C(=O)Nc3ccccc3N)cc2)Oc2ccc(NC(=O)Nc3cccc4ccccc34)cc2CC1=O", "cytotoxicity call": "active"}, {"molecule": "C[C@H]1CN([C@@H](C)CO)C(=O)c2cc(NC(=O)Nc3ccc4c(c3)OCO4)ccc2O[C@@H]1CN(C)Cc1ccc(Cl)c(Cl)c1", "cytotoxicity call": "inactive"}, {"molecule": "COc1ccc2c3c(n(c2c1)C)[C@H](CO)N(C[C@]13CN(C1)S(=O)(=O)C)C(=O)CN(C)C", "cytotoxicity call": "inactive"}, {"molecule": "C[C@H](CO)N1C[C@H](C)[C@H](CN(C)S(=O)(=O)c2ccc(F)cc2)Oc2ccc(NC(=O)Cn3cnnn3)cc2C1=O", "cytotoxicity call": "inactive"}, {"molecule": "O=c1[nH]cc(Nc2ccccc2)c(=O)[nH]1", "cytotoxicity call": "inactive"}, {"molecule": "Cc1noc(C)c1NC(=O)N(C)C[C@@H]1Oc2c(NC(=O)Nc3cccc4ccccc34)cccc2C(=O)N([C@@H](C)CO)C[C@@H]1C", "cytotoxicity call": "inactive"}, {"molecule": "C[C@H](CO)N1C[C@H](C)[C@H](CN(C)C(=O)Nc2cccc3ccccc23)OCCCC[C@H](C)Oc2ccc(NC(=O)C3CCCCC3)cc2C1=O", "cytotoxicity call": "active"}, {"molecule": "C[C@H]1CCCCO[C@H](CN(C)C(=O)Nc2ccc(F)cc2)[C@@H](C)CN([C@@H](C)CO)C(=O)c2cc(NC(=O)Nc3ccc4c(c3)OCO4)ccc2O1", "cytotoxicity call": "inactive"}, {"molecule": "Cc1noc(C)c1S(=O)(=O)N(C)C[C@H]1OCCCC[C@@H](C)Oc2ccc(NC(=O)Nc3ccc(C(F)(F)F)cc3)cc2C(=O)N([C@@H](C)CO)C[C@@H]1C", "cytotoxicity call": "inactive"}, {"molecule": "NC(=O)c1nnn(Cc2ccccc2)c1N", "cytotoxicity call": "inactive"}, {"molecule": "C[C@@H]1CCCCO[C@@H](CN(C)S(=O)(=O)c2cccs2)[C@@H](C)CN([C@@H](C)CO)C(=O)c2cc(NC(=O)c3ccccc3)ccc2O1", "cytotoxicity call": "inactive"}, {"molecule": "CNS(=O)(=O)c1ccc(C)cc1", "cytotoxicity call": "inactive"}, {"molecule": "O=C(C[C@@H]1CC[C@@H]2[C@H](COC[C@@H](O)CN2S(=O)(=O)c2ccccc2)O1)NCCN1CCCCC1", "cytotoxicity call": "inactive"}, {"molecule": "Cc1ccc(S(=O)(=O)N[C@@H](Cc2ccccc2)C(=O)NCCCn2cc(CCC(=O)NO)nn2)cc1", "cytotoxicity call": "inactive"}, {"molecule": "C[n+]1c2cc(N)ccc2cc2ccc(N)cc21.[Cl-]", "cytotoxicity call": "active"}, {"molecule": "COc1ccc(NC(=O)N(C)C[C@@H]2OCCCC[C@@H](C)Oc3ccc(NC(=O)Nc4c(C)noc4C)cc3C(=O)N([C@@H](C)CO)C[C@H]2C)cc1", "cytotoxicity call": "inactive"}, {"molecule": "C/C=C(/C)C(=O)O[C@H]1[C@@H](OC(C)=O)[C@@]2(CO)[C@@H](O)C[C@@]3(C)C(=CC[C@H]4[C@@]5(C)CC[C@@H](O[C@H]6O[C@H](C(=O)O)[C@@H](O[C@H]7O[C@@H](CO)[C@@H](O)[C@@H](O)[C@@H]7O)[C@@H](O)[C@@H]6O[C@H]6O[C@@H](CO)[C@@H](O)[C@@H](O)[C@@H]6O)[C@@](C)(CO)[C@@H]5CC[C@]43C)[C@@H]2CC1(C)C", "cytotoxicity call": "active"}, {"molecule": "C[C@@H]1CCCCO[C@H](CN(C)Cc2ccc(C(=O)O)cc2)[C@@H](C)CN([C@H](C)CO)C(=O)c2cc(NC(=O)c3ccccc3)ccc2O1", "cytotoxicity call": "inactive"}, {"molecule": "CC(C)N=c1cc2n(-c3ccc(Cl)cc3)c3ccccc3nc-2cc1Nc1ccc(Cl)cc1", "cytotoxicity call": "active"}, {"molecule": "CCc1nc2ccccc2nc1CC", "cytotoxicity call": "inactive"}, {"molecule": "C[C@@H]1CN([C@@H](C)CO)C(=O)c2cc(NS(=O)(=O)c3ccccc3)ccc2O[C@@H]1CN(C)C(=O)Nc1cccc2ccccc12", "cytotoxicity call": "inactive"}, {"molecule": "Cc1ccc2ncccc2c1", "cytotoxicity call": "inactive"}, {"molecule": "CNCc1cc2ccccc2s1", "cytotoxicity call": "inactive"}, {"molecule": "Cc1noc(C)c1NC(=O)Nc1ccc2c(c1)C(=O)N([C@@H](C)CO)C[C@@H](C)[C@H](CN(C)Cc1ccc(Oc3ccccc3)cc1)O2", "cytotoxicity call": "inactive"}, {"molecule": "CCCCCN1CC=C[C@@]23O[C@@H]4C=CCOC(=O)[C@@H]4[C@H]2C(=O)N(CCCO)[C@@H]3C1=O", "cytotoxicity call": "inactive"}, {"molecule": "C[C@H](CO)N1C[C@H](C)[C@H](CN(C)C)Oc2ccc(NS(=O)(=O)c3cn(C)cn3)cc2CC1=O", "cytotoxicity call": "inactive"}, {"molecule": "C[C@H]1CN([C@@H](C)CO)C(=O)c2cc(C#Cc3ccc(F)cc3)cnc2O[C@H]1CN(C)Cc1ccccn1", "cytotoxicity call": "inactive"}, {"molecule": "Cc1ccc(S(=O)(=O)Nc2ccc3c(c2)C(=O)N([C@H](C)CO)C[C@H](C)[C@@H](CN(C)Cc2ccc(C(F)(F)F)cc2)O3)cc1", "cytotoxicity call": "inactive"}, {"molecule": "Cc1noc(C)c1S(=O)(=O)Nc1ccc2c(c1)CC(=O)N([C@H](C)CO)C[C@@H](C)[C@@H](CN(C)S(=O)(=O)c1ccc(Cl)cc1)O2", "cytotoxicity call": "inactive"}, {"molecule": "CCCNC(=O)C[C@H]1CC[C@@H]2[C@@H](COc3ccc(NS(=O)(=O)c4ccccc4C)cc3C(=O)N2C)O1", "cytotoxicity call": "inactive"}, {"molecule": "NS(=O)(=O)c1ccc(NC(=O)C2CC2)cc1", "cytotoxicity call": "active"}, {"molecule": "COc1ccc(NC(=O)Nc2ccc3c(c2)CC(=O)N([C@@H](C)CO)C[C@H](C)[C@@H](CN(C)C(=O)Nc2ccc(C(F)(F)F)cc2)O3)cc1", "cytotoxicity call": "inactive"}, {"molecule": "O[C@@H]1Cc2ccccc2[C@H]1O", "cytotoxicity call": "inactive"}, {"molecule": "C[C@H]1CN([C@@H](C)CO)C(=O)Cc2cc(NC(=O)c3ccncc3)ccc2O[C@@H]1CN(C)S(C)(=O)=O", "cytotoxicity call": "inactive"}, {"molecule": "COc1ccc(S(=O)(=O)N(C)C[C@H]2OCCCC[C@@H](C)Oc3ccc(NC(=O)Nc4ccc(C(F)(F)F)cc4)cc3C(=O)N([C@H](C)CO)C[C@H]2C)cc1", "cytotoxicity call": "active"}, {"molecule": "C[C@@H]1CN([C@H](C)CO)S(=O)(=O)c2ccc(C#Cc3ccccc3)cc2O[C@@H]1CN(C)S(=O)(=O)c1cn(C)cn1", "cytotoxicity call": "inactive"}, {"molecule": "O=C(C[C@H]1CC[C@H](NC(=O)CN2CCOCC2)[C@@H](CO)O1)NCCc1ccncc1", "cytotoxicity call": "inactive"}, {"molecule": "CC(=O)NS(=O)(=O)c1ccc(N)cc1", "note": "[listing 1 of 2 here]", "cytotoxicity call": "inactive"}, {"molecule": "COc1ccc(-c2coc3cc(OC)ccc3c2=O)c(O)c1", "cytotoxicity call": "inactive"}, {"molecule": "CC(=O)NS(=O)(=O)c1ccc(N)cc1", "note": "[listing 2 of 2 here]", "cytotoxicity call": "active"}, {"molecule": "C[C@@H]1CN([C@H](C)CO)C(=O)c2cc(NC(=O)Nc3ccc(C(F)(F)F)cc3)ccc2O[C@@H](C)CCCCO[C@@H]1CN(C)Cc1ccc(C(F)(F)F)cc1", "cytotoxicity call": "inactive"}, {"molecule": "CC(C)NC(=O)Nc1ccc2c(c1)C(=O)N([C@H](C)CO)C[C@@H](C)[C@@H](CN(C)Cc1ccc(C(F)(F)F)cc1)OCCCC[C@H](C)O2", "cytotoxicity call": "inactive"}, {"molecule": "C[C@@H]1CN([C@H](C)CO)C(=O)c2cc(NC(=O)C3CCCCC3)ccc2O[C@@H](C)CCCCO[C@@H]1CN(C)Cc1ccc(C(=O)O)cc1", "cytotoxicity call": "inactive"}, {"molecule": "C[C@@H]1CCCCO[C@@H](CN(C)S(=O)(=O)c2ccc(Cl)cc2)[C@@H](C)CN([C@H](C)CO)C(=O)c2cc(NC(=O)Cc3ccccc3)ccc2O1", "cytotoxicity call": "inactive"}, {"molecule": "C=CCOC(=O)[C@H]1[C@@H]2C(=O)O[C@@H](c3ccccc3)[C@@H](c3ccccc3)N2[C@@H](c2ccc(OCCOC(=O)[C@H]3C[C@H]4C(=O)NCC(=O)N4[C@H]3c3cccc(OCCO)c3)cc2)[C@]12C(=O)Nc1ccc(I)cc12", "cytotoxicity call": "inactive"}, {"molecule": "CC(C)(C)[S@](=O)N1Cc2cc(C(=O)N[C@@H]3CCN(Cc4ccccc4)C3)nc(-c3cccc(-c4cccnc4)c3)c2[C@@H]1CCO", "cytotoxicity call": "inactive"}, {"molecule": "CCCN(C)C[C@@H]1OCCCC[C@H](C)Oc2ccc(NC(=O)Nc3ccc(C(F)(F)F)cc3)cc2C(=O)N([C@H](C)CO)C[C@@H]1C", "cytotoxicity call": "active"}, {"molecule": "Clc1ccc2nncn2n1", "cytotoxicity call": "inactive"}, {"molecule": "C[C@@H]1CCCCO[C@H](CN(C)Cc2ccccc2)[C@H](C)CN([C@@H](C)CO)C(=O)c2cc(NC(=O)Nc3ccccc3)ccc2O1", "cytotoxicity call": "inactive"}, {"molecule": "Cc1ccc(S(=O)(=O)Nc2ccc3c(c2)CC(=O)N([C@H](C)CO)C[C@H](C)[C@H](CN(C)S(=O)(=O)c2ccccc2)O3)cc1", "cytotoxicity call": "inactive"}, {"molecule": "COc1ccc(CN(C)C[C@@H]2OCCCC[C@H](C)Oc3ccc(NC(=O)Nc4ccc(F)cc4)cc3C(=O)N([C@H](C)CO)C[C@H]2C)cc1", "cytotoxicity call": "inactive"}]}]}
